Assay results taken from PubChem BioAssay AID1159580 (chemical genetic matrix, 2015).
“And” between values parts separate entries of the source, which are not always exact repeats. Equal values may be shown once. About 2,000 (36%) of roughly 5,500 compounds were called active. Inconclusive results (about 18%) are left out. No stated cut-off is given here; in the data, active means normalized growth mostly below about 0.91 (no sharp cut-off); inconclusive means no clear call, values can overlap the other calls; inactive means mostly above about 0.92. The list shows a part of the results.

Assay: chemical genetic growth profiling, strain panel (AID 1159580);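 further: tested at 20 µM; growth read once vehicle control cultures reached saturation at 30 °C; 1 = growth at the plate median or of vehicle wells; lower values mean less growth of the strain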
Details: S. cerevisiae deletion strains, growth OD

Measured: normalized growth

CC(CCc1ccccc1)NCC(O)c1ccc(O)c(C(N)=O)c1 (stereo not given)
inactive: locus YAL013W, strain DEP1, active compounds read low 1 | locus YAL021C, strain ccr4, active compounds read low 1 | locus YAL026C, strain drs2, active compounds read low 1.01 | locus YAL030W, strain snc1, active compounds read low 0.997 | locus YAL040C, strain CLN3, active compounds read low 1.01 | locus YBL061C, strain skt5, active compounds read low 1.01 | locus YBR009C, strain hhf1, active compounds read low 1 | locus YBR021W, strain FUR4, active compounds read low 1.01 | locus YBR023C, strain chs3, active compounds read low 1.01 | locus YBR171W, strain sec66, active compounds read low 1.01 | locus YBR229C, strain ROT2, active compounds read low 1 | locus YBR231C, strain swc5, active compounds read low 1.01 | locus YBR279W, strain paf1, active compounds read low 1 | locus YCL011C, strain gbp2, active compounds read low 1.01 | locus YCL016C, strain dcc1, active compounds read low 1.01 | locus YCL029C, strain bik1, active compounds read low 1.01 | locus YCL061C, strain MRC1 (second series), active compounds read low 1.01 | locus YCL061C, strain MRC1, active compounds read low 0.997 | locus YCL069W, strain vba3, active compounds read low 1 | locus YCR088W, strain abp1, active compounds read low 1.01 | locus YDL005C, strain med2, active compounds read low 1.01 | locus YDL035C, strain GPR1, active compounds read low 1.01 | locus YDL040C, strain nat1, active compounds read low 1.01 | locus YDL074C, strain BRE1, active compounds read low 0.977 | locus YDL101C, strain DUN1, active compounds read low 1 | locus YDL134C, strain PPH21, active compounds read low 1.02 | locus YDL185W, strain tfp1, active compounds read low 1.01 | locus YDL192W, strain arf1, active compounds read low 1.01 | locus YDR001C, strain nth1, active compounds read low 1.01 | locus YDR069C, strain doa4, active compounds read low 1.01 | locus YDR101C, strain arx1, active compounds read low 0.999 | locus YDR137W, strain rgp1, active compounds read low 1.01 | locus YDR150W, strain NUM1, active compounds read low 1 | locus YDR159W, strain sac3, active compounds read low 1.01 | locus YDR162C, strain NBP2, active compounds read low 1.02 | locus YDR195W, strain ref2 1.01 | locus YDR297W, strain sur2, active compounds read low 1.01 | locus YDR318W, strain mcm21, active compounds read low 1.02 | locus YDR334W, strain swr1, active compounds read low 0.99 | locus YDR335W, strain msn5, active compounds read low 1 | locus YDR363W, strain ESC2, active compounds read low 1 | locus YDR388W, active compounds read low 1.02 | locus YDR392W, strain spt3, active compounds read low 1 | locus YDR502C, strain sam2, active compounds read low 1.01 | locus YEL003W, strain gim4, active compounds read low 0.999 | locus YEL037C, strain rad23, active compounds read low 1 | locus YEL061C, strain CIN8 (second series), active compounds read low 1.01 | locus YEL061C, strain CIN8, active compounds read low 0.997 | locus YER002W, strain NOP16, active compounds read low 1.03 | locus YER015W, strain faa2, active compounds read low 0.997 | locus YER016W, strain bim1, active compounds read low 1 | locus YER110C, active compounds read low 1.02 | locus YER111C, strain swi4, active compounds read low 1.01 | locus YER155C, strain BEM2 (second series), active compounds read low 1.01 | locus YER155C, strain BEM2, active compounds read low 1 | locus YER167W, strain BCK2, active compounds read low 1.02 | locus YFR010W, strain ubp6, active compounds read low 1 | locus YGL078C, strain dbp3, active compounds read low 1.01 | locus YGL086W, strain mad1, active compounds read low 1.01 | locus YGL167C, strain pmr1, active compounds read low 1 | locus YGL173C, strain kem1, active compounds read low 1.01 | locus YGL227W, strain vid30, active compounds read low 1.02 | locus YGL240W, strain doc1, active compounds read low 1 | locus YGL248W, strain PDE1, active compounds read low 0.992 | locus YGL253W, strain hxk2, active compounds read low 1 | locus YGR078C, strain PAC10, active compounds read low 0.985 | locus YGR135W, strain pre9, active compounds read low 1.05 | locus YGR252W, strain gcn5, active compounds read low 0.996 | locus YHR013C, strain ard1, active compounds read low 1 | locus YHR027C, strain rpn1, active compounds read low 1 | locus YHR030C, strain SLT2, active compounds read low 1 and 1.02 | locus YHR079C, strain IRE1 (second series), active compounds read low 1.02 | locus YHR079C, strain IRE1, active compounds read low 1.04 | locus YHR094C, strain hxt1, active compounds read low 1.02 | locus YHR129C, strain ARP1, active compounds read low 1.01 | locus YHR142W, strain chs7, active compounds read low 1.02 | locus YHR200W, strain rpn10, active compounds read low 1.01 | locus YIL066C, strain RNR3, active compounds read low 0.995 | locus YIL073C, strain SPO22, active compounds read low 1.1 | locus YIL125W, strain kgd1, active compounds read low 1.01 | locus YIR030C, strain dcg1, active compounds read low 1.03 | locus YJL092W, strain hpr5, active compounds read low 1.01 | locus YJL095W, strain BCK1 (second series), active compounds read low 1.01 | locus YJL095W, strain BCK1, active compounds read low 0.981 and 1.05 | locus YJL115W, strain asf1, active compounds read low 1 | locus YJL129C, strain trk1, active compounds read low 1 | locus YJL134W, strain LCB3, active compounds read low 1 | locus YJL154C, strain vps35, active compounds read low 1 | locus YJL164C, strain tpk1, active compounds read low 0.996 | locus YJL166W, strain qcr8, active compounds read low 1 | locus YJL168C, strain set2, active compounds read low 1.01 | locus YJL187C, strain SWE1 (second series), active compounds read low 0.983 | locus YJL187C, strain SWE1, active compounds read low 1.01 | locus YJR043C, strain POL32, active compounds read low 0.986 | locus YJR066W, strain TOR1, active compounds read low 0.977
